Compound activity from PubChem.
An excerpt weighted towards active compounds, which were near 10% of everything screened.
Luciferase inh = blocks purified firefly luciferase enzyme activity. purified P. pyralis luciferase, luminescence, biochemical. Potency, µM (titrated, usually from 115 µM), most hits filed as inhibitors. AID 1347043. 76,000 compounds, 2.5% hits. P08659; further: nearly all actives have a fitted effect of over 65% in size
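Purified 10nM P. pyralis luciferase with 10uM D-luciferin and 10uM ATP in 50mM Tris acetate pH 7.5, 10mM Mg acetate, 0.01% Tween-20, 0.05% BSA. qHTS titration; luminescence read by CCD imager.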
3T3 cytotox = kills NIH 3T3 cells; NIH 3T3 viability, CellTiter-Glo ATP luminescence, 48-72 h; Potency, µM (series often up to 96.7 µM), actives largely listed as inhibitors; 94,000 compounds, 4.3% hits; further: nearly all actives have a fitted effect of over 55% in size
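First NIH 3T3 cells are plated at 400 cells/well; next compound is pinned in; then plates incubate 48 or 72 hr at 37 °C; finally CellTiter-Glo is added and luminescence read after 10 min.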
HEK cytotox = HEK 293 cell cytotoxicity | HEK 293 viability, ATP luminescence (CellTiter-Glo), 48-72 h | Potency, µM (top dose mostly 115 µM), usual class: inhibitors | 94,000 compounds, 6.6% hits | AID 1345083; further: nearly all actives have a fitted effect of over 60% in size
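qHTS cytotoxicity; HEK 293, 250 cells/well; compound pinned; 48 or 72 hr, 37 degree Celsius, 5% CO2, 95% humidity; CellTiter-Glo, 10 min RT; luminescence (ATP).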
hNpr1 antagonist = blocks ANP-stimulated signaling of human Npr1 receptor | 76,000 compounds, 1.6% hits | AID 1347048 | HEK293 hNpr1 GloSensor cGMP, ANP-stimulated luminescence | P16066 | Potency, µM (doses to about 46.3 µM), actives largely listed as inhibitors; calls by dose curve; further: nearly all actives have a fitted effect of over 60% in size
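HEK293 cells stably expressing human Npr1 and cGMP GloSensor pGS-40F, loaded 2 h with 2% GloSensor reagent, given compound 30 min at room temperature. Luminescence read before and 20 min after 0.1 nM hNppA.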
GPT2 inh = blocks human glutamate pyruvate transaminase 2 | Q8TD30 | Recombinant GPT2, coupled pyruvate oxidase/HRP Amplex Red fluorescence | Potency, µM (series often up to 57.7 µM), hits mostly inhibitors | 100,000 compounds, 0.25% hits; further: nearly all actives have a fitted effect of over 60% in size
Target sequence (Q8TD30 whole entry, looked up): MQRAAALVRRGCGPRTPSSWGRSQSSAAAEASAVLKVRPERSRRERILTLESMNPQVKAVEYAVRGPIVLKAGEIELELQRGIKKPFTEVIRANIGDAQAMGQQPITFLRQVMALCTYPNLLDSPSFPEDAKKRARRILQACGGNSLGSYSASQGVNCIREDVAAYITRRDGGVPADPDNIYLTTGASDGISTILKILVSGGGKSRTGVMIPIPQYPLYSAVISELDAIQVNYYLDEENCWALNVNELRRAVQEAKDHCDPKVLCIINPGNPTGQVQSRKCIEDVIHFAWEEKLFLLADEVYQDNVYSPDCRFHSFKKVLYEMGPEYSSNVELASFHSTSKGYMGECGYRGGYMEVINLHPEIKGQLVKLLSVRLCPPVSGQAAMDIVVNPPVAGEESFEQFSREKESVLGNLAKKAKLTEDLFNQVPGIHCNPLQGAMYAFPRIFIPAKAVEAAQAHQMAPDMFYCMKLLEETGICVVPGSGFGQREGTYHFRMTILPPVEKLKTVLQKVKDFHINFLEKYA
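Inhibition is scored from Amplex Red fluorescence generated when pyruvate oxidase and HRP act on pyruvate released by GPT2. Reactions contain 10ng/uL enzyme, 250uM a-KG and 2mM L-alanine and run 30 min at room temperature.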
NPR1 antag cnf = confirmation of human Npr1 natriuretic peptide receptor antagonists. 1,400 compounds, 76% hits. shares compounds with hNpr1 antagonist. HEK293 hNpr1 cGMP GloSensor luminescence, ANP-stimulated. Potency, µM (highest dose often 57.6 µM), hits mostly inhibitors; calls by dose curve; further: nearly all actives have a fitted effect of over 70% in size
NPR2 antag = hNpr2 antagonism, selectivity versus Npr1 | shares compounds with hNpr1 antagonist | HEK293 hNpr2 GloSensor cGMP luminescence, CNP-stimulated | Potency, µM (doses to about 57.6 µM), most hits filed as inhibitors | 1,400 compounds, 67% hits | AID 1347046; calls by dose curve; further: nearly all actives have a fitted effect of over 70% in size
FLuc inh counter = counter-screen for Npr1 antagonists: firefly luciferase inhibitors. shares compounds with hNpr1 antagonist. purified FLuc enzyme, luminescence, Km substrate. Potency, µM (series often up to 57.6 µM), actives largely listed as inhibitors. 1,400 compounds, 0.7% hits. AID 1347047
GloSensor cGMP = counter-screen for Npr1 antagonists: GloSensor control cell line. shares compounds with hNpr1 antagonist. HEK293 GloSensor cGMP, SNP-stimulated, luminescence. Potency, µM (top dose mostly 57.6 µM), usual class: inhibitors. 1,400 compounds, 69% hits; calls by dose curve; further: nearly all actives have a fitted effect of over 70% in size
Large screens that a line does not name were inactive (follow-up assays come after a bar, where shown). Unless noted, the call rests on the fitted dose curve; in most records, active means well fitted curve in the direction sought with a large enough effect; inconclusive means small, poorly fitted or top-dose-only effect, or another doubt; inactive means no such curve, though single readings can be large; an effect the other way counts as inactive or inconclusive.

O=C(C1CN(C2CCCCC2)C(=O)N1)N1CCN(Cc2ccccc2)CC1 (stereo unspecified)	none (no result: Luciferase inh, hNpr1 antagonist)
Cc1nn2c(c1-c1ccccc1[S+](C)(=O)[O-])N(CCC(C)C)CCC2	3T3 cytotox inconclusive, HEK cytotox inconclusive, hNpr1 antagonist 11µM | NPR1 antag cnf 3.1µM | NPR2 antag 8.9µM | FLuc inh counter inactive | GloSensor cGMP 3.1µM
COc1ccc(C(=O)N2CCC(N3C[C@H](O)C[C@H]3C(=O)NC3CCCCC3)CC2)cc1F	none
O=C(Nc1ccc2c(c1)OCCO2)N1CC2(CCCCC2)CC1COc1ccncc1 (stereo unspecified)	none (no result: Luciferase inh, hNpr1 antagonist)
COCCn1ccc2c(C3=CCOCC3)nc(-c3cccc4[nH]ncc34)cc21	3T3 cytotox inconclusive, HEK cytotox inconclusive
O=C(Cc1ccc2c(c1)OCO2)N1CCNc2cnc(Nc3cccc(F)c3)nc2C1	3T3 cytotox inconclusive, HEK cytotox inconclusive, hNpr1 antagonist 39.8µM | NPR1 antag cnf 35.3µM | NPR2 antag 35.3µM | FLuc inh counter inactive | GloSensor cGMP 35.3µM
O=C(CN1C(=O)NC(c2ccc(Cl)cc2)C2=C1COC2=O)Nc1cccc(C(F)(F)F)c1 (stereo unspecified)	3T3 cytotox inconclusive, HEK cytotox inconclusive, hNpr1 antagonist inconclusive | NPR1 antag cnf inconclusive | NPR2 antag inconclusive | FLuc inh counter inactive | GloSensor cGMP inconclusive
Cc1nc(N2CCC(C(=O)NC3CCCCCCC3)CC2)cc(C(F)(F)F)n1	Luciferase inh inconclusive, HEK cytotox inconclusive, hNpr1 antagonist 10µM | NPR1 antag cnf 7.7µM | NPR2 antag 14µM | FLuc inh counter inactive | GloSensor cGMP 7.7µM
Fc1ccc(CN2CCNc3cnc(OCc4cccnc4)cc3C2)cc1F	3T3 cytotox inconclusive, HEK cytotox inconclusive, hNpr1 antagonist inconclusive
COc1ccc(OCC(=O)N2CCC(Cc3nc(-c4ccc(OC)cc4)no3)CC2)cc1	3T3 cytotox 14.1µM, HEK cytotox 12.6µM, hNpr1 antagonist 10µM, GPT2 inh inconclusive | NPR1 antag cnf 10.9µM | NPR2 antag 13.7µM | FLuc inh counter inactive | GloSensor cGMP 12.2µM
COc1cccc(NC(=O)c2ccc(-c3nnc4ccc(NC(=O)C5CCC5)cn34)cc2)c1	hNpr1 antagonist inconclusive | NPR1 antag cnf 24µM | NPR2 antag inconclusive | FLuc inh counter inactive | GloSensor cGMP 22µM
c1ccc(Oc2cc3c(cn2)NCCN(Cc2cnc[nH]2)C3)cc1	HEK cytotox inconclusive
COc1cccc(-c2ccc(C(=O)N3CCC(NC(=O)c4ccc(F)cc4)CC3)cc2)c1	3T3 cytotox inconclusive, HEK cytotox inconclusive (no result: Luciferase inh, hNpr1 antagonist)
CC(C)CCN1CCC2(C1)C(=NC1CCCC1)NC(=O)N2c1cc(F)cc(F)c1 (stereo unspecified)	3T3 cytotox inconclusive, HEK cytotox inconclusive (no result: Luciferase inh, hNpr1 antagonist)
CCCN(C)C(=O)Cc1ccc(N(Cc2ccc(F)cc2)C(=O)c2ccco2)cc1	3T3 cytotox inconclusive, HEK cytotox inconclusive
C[S+](=O)([O-])NCCn1ccc2cc(OC3CCN(c4ncc(F)cn4)CC3)cnc21	3T3 cytotox inconclusive, HEK cytotox inconclusive, hNpr1 antagonist 22µM | NPR1 antag cnf 20µM | NPR2 antag 28µM | FLuc inh counter inactive | GloSensor cGMP 22µM
O=C(NCCCc1ccccc1)c1ccc2nnc(-c3cncc(Cl)c3)n2c1	3T3 cytotox inconclusive, HEK cytotox inconclusive (no result: Luciferase inh, hNpr1 antagonist)
Cc1cc(C)cc(-c2ccc(CN3CCCC(NC(=O)C(C)C)C3)cc2)c1 (stereo unspecified)	none (no result: Luciferase inh, hNpr1 antagonist)
O=C(Cc1ccsc1)N1CCC(Cc2nc(-c3ccc(F)cc3)no2)CC1	3T3 cytotox inconclusive, HEK cytotox inconclusive, hNpr1 antagonist 5.01µM, GPT2 inh inconclusive | NPR1 antag cnf 4.85µM | NPR2 antag 4.85µM | FLuc inh counter inactive | GloSensor cGMP 3.85µM
CC1=C(C(=O)OC(C)C)C(c2ccc(Cl)cc2)N2C(CC(=O)N3CCCC3)=CSC2=N1 (stereo unspecified)	3T3 cytotox inconclusive, HEK cytotox inconclusive, hNpr1 antagonist inconclusive | NPR1 antag cnf inactive | NPR2 antag inconclusive | FLuc inh counter inactive | GloSensor cGMP inactive
CSCCC(=O)N1CCc2[nH]nc(-c3ccc(C(F)(F)F)cc3)c2C1	Luciferase inh inconclusive, 3T3 cytotox inconclusive, HEK cytotox inconclusive, GPT2 inh inconclusive
COc1ccc(-c2[nH]nc3ncc(C(=O)N(C)Cc4ccccc4)nc23)c(C)c1	HEK cytotox inconclusive
CCCc1cc(C(=O)N2CCC(=O)N(Cc3ccccc3)C(CC)C2)ccn1 (stereo unspecified)	3T3 cytotox inconclusive, HEK cytotox inconclusive, hNpr1 antagonist 11.2µM | NPR1 antag cnf 9.68µM | NPR2 antag 12.2µM | FLuc inh counter inactive | GloSensor cGMP 10.9µM
Cc1cccc(NC(=O)N2CCC(Cc3nc(-c4ccccc4)n[nH]3)CC2)c1	none
O=C(Cc1c[nH]c2ncc(-c3ccc(Oc4ccccc4)cc3)cc12)N1CCOCC1	3T3 cytotox inconclusive, HEK cytotox 56.2µM, hNpr1 antagonist 10µM | NPR1 antag cnf 12.5µM | NPR2 antag 17.7µM | FLuc inh counter inconclusive | GloSensor cGMP 11.1µM
COCCNc1cc(-c2ccc(F)cc2)nc2c(C)noc12	3T3 cytotox inconclusive
Cc1noc(-c2ccc(OC3CN(C(=O)NCc4ccc(F)cc4)C3)cc2)n1	3T3 cytotox inconclusive, HEK cytotox inconclusive, hNpr1 antagonist 12.6µM | NPR1 antag cnf 27.3µM | NPR2 antag inconclusive | FLuc inh counter inactive | GloSensor cGMP 24.3µM
O=C1NC2(CCN(Cc3ccccc3)C2)COc2ccccc21 (stereo unspecified)	3T3 cytotox inconclusive, HEK cytotox inconclusive
COc1ccccc1Nc1ncc2c(n1)CN(C(=O)c1ccccc1)CCN2	3T3 cytotox inconclusive, HEK cytotox inconclusive, hNpr1 antagonist 32µM | NPR1 antag cnf 40µM | NPR2 antag inconclusive | FLuc inh counter inactive | GloSensor cGMP 40µM
COc1ccc(-c2nc(CC3CCN(C(=O)c4n[nH]c(=O)c5ccccc45)C3)no2)cc1 (stereo unspecified)	3T3 cytotox inconclusive, HEK cytotox 32µM, hNpr1 antagonist 10µM | NPR1 antag cnf 12µM | NPR2 antag 11µM | FLuc inh counter inactive | GloSensor cGMP 8.6µM
CCOc1ccc(C(=O)N2CCCN(c3cc(-c4ccc(Cl)cc4)[nH]n3)CC2)cc1	3T3 cytotox inconclusive, HEK cytotox 39.8µM, hNpr1 antagonist inconclusive | NPR1 antag cnf 19.3µM | NPR2 antag 21.7µM | FLuc inh counter inactive | GloSensor cGMP 17.2µM
